Structures can show the parent of a compound that is named as a salt. ± gives the standard deviation of the averaged measurements.
Key:
[1] = tested on: Saccharomyces cerevisiae BY4741 SeMeCo community; experiment: mean cell size (pixel area) (pixels); higher = larger cells; details: 10 µM; 24 h; SM minimal medium
In short: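 Mean cell pixel area per well was determined by automated confocal microscopy with Harmony analysis of paraformaldehyde-fixed cells. The cells, a Saccharomyces cerevisiae BY4741 community of four plasmids that each complement one auxotrophy and carry a fluorescent marker, were incubated for 24 h with drug at a final 10 µM in SM medium in 384-well plates. Numbers are averaged over 3 replicates. Same SeMeCo high-content imaging drug screen: Selleck FDA-approved drugs at 10 µM, 24 h in SM medium, 384-well plates, 3 replicates.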

[2] = tested on: Saccharomyces cerevisiae BY4741 SeMeCo community; experiment: z-score of prototroph abundance vs DMSO median; higher = larger share of this subpopulation than in DMSO controls; details: 10 µM; 24 h; SM minimal medium; subpopulation (auxotrophy): Prototroph
In short: (§1)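 Four plasmids, each restoring a single auxotrophy and encoding a distinct fluorescent protein, were carried by a Saccharomyces cerevisiae BY4741 community. After overnight growth to OD600 1.0 and dilution to 0.3, 70 µl per well was grown for 24 h in minimal SM medium on 384-well plates acoustically predosed with library drugs at 10 µM final. Following paraformaldehyde fixation, automated confocal microscopy was used, with single-auxotroph fluorescent strains defining thresholds and autofluorescence correction. Subpopulation abundance was then scored as a z-score against the vehicle-well median.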

[3] = tested on: Saccharomyces cerevisiae BY4741 SeMeCo community; experiment: z-score of subpopulation abundance vs DMSO median, subpopulation auxotrophic for M; higher = larger share of this subpopulation than in DMSO controls; details: 10 µM; 24 h; SM minimal medium; subpopulation (auxotrophy): M
In short: as §1

[4] = tested on: Saccharomyces cerevisiae BY4741 SeMeCo community; experiment: z-score of subpopulation abundance vs DMSO median, subpopulation auxotrophic for L; higher = larger share of this subpopulation than in DMSO controls; details: 10 µM; 24 h; SM minimal medium; subpopulation (auxotrophy): L
In short: as §1

[5] = tested on: Saccharomyces cerevisiae BY4741 SeMeCo community; experiment: z-score of subpopulation abundance vs DMSO median, subpopulation auxotrophic for U; higher = larger share of this subpopulation than in DMSO controls; details: 10 µM; 24 h; SM minimal medium; subpopulation (auxotrophy): U
In short: as §1

[6] = tested on: Saccharomyces cerevisiae BY4741 SeMeCo community; experiment: z-score of subpopulation abundance vs DMSO median, subpopulation auxotrophic for H; higher = larger share of this subpopulation than in DMSO controls; details: 10 µM; 24 h; SM minimal medium; subpopulation (auxotrophy): H
In short: as §1

[7] = tested on: Saccharomyces cerevisiae BY4741 SeMeCo community; experiment: z-score of subpopulation abundance vs DMSO median, subpopulation auxotrophic for LU; higher = larger share of this subpopulation than in DMSO controls; details: 10 µM; 24 h; SM minimal medium; subpopulation (auxotrophy): LU
In short: as §1

[8] = tested on: Saccharomyces cerevisiae BY4741 SeMeCo community; experiment: z-score of subpopulation abundance vs DMSO median, subpopulation auxotrophic for LM; higher = larger share of this subpopulation than in DMSO controls; details: 10 µM; 24 h; SM minimal medium; subpopulation (auxotrophy): LM
In short: as §1

[9] = tested on: Saccharomyces cerevisiae BY4741 SeMeCo community; experiment: z-score of subpopulation abundance vs DMSO median, subpopulation auxotrophic for HM; higher = larger share of this subpopulation than in DMSO controls; details: 10 µM; 24 h; SM minimal medium; subpopulation (auxotrophy): HM
In short: as §1

[10] = tested on: Saccharomyces cerevisiae BY4741 SeMeCo community; experiment: z-score of subpopulation abundance vs DMSO median, subpopulation auxotrophic for HU; higher = larger share of this subpopulation than in DMSO controls; details: 10 µM; 24 h; SM minimal medium; subpopulation (auxotrophy): HU
In short: as §1

[11] = tested on: Saccharomyces cerevisiae BY4741 SeMeCo community; experiment: z-score of subpopulation abundance vs DMSO median, subpopulation auxotrophic for UM; higher = larger share of this subpopulation than in DMSO controls; details: 10 µM; 24 h; SM minimal medium; subpopulation (auxotrophy): UM
In short: as §1

[12] = tested on: Saccharomyces cerevisiae BY4741 SeMeCo community; experiment: z-score of subpopulation abundance vs DMSO median, subpopulation auxotrophic for HLU; higher = larger share of this subpopulation than in DMSO controls; details: 10 µM; 24 h; SM minimal medium; subpopulation (auxotrophy): HLU
In short: as §1

[13] = tested on: Saccharomyces cerevisiae BY4741 SeMeCo community; experiment: z-score of subpopulation abundance vs DMSO median, subpopulation auxotrophic for HLM; higher = larger share of this subpopulation than in DMSO controls; details: 10 µM; 24 h; SM minimal medium; subpopulation (auxotrophy): HLM
In short: as §1

[14] = tested on: Saccharomyces cerevisiae BY4741 SeMeCo community; experiment: z-score of subpopulation abundance vs DMSO median, subpopulation auxotrophic for HUM; higher = larger share of this subpopulation than in DMSO controls; details: 10 µM; 24 h; SM minimal medium; subpopulation (auxotrophy): HUM
In short: as §1

[15] = tested on: Saccharomyces cerevisiae BY4741 SeMeCo community; experiment: z-score of subpopulation abundance vs DMSO median, subpopulation auxotrophic for LUM; higher = larger share of this subpopulation than in DMSO controls; details: 10 µM; 24 h; SM minimal medium; subpopulation (auxotrophy): LUM
In short: as §1

[16] = tested on: Saccharomyces cerevisiae BY4741 SeMeCo community; experiment: z-score of subpopulation abundance vs DMSO median, subpopulation auxotrophic for HLUM; higher = larger share of this subpopulation than in DMSO controls; details: 10 µM; 24 h; SM minimal medium; subpopulation (auxotrophy): HLUM
In short: as §1

[17] = tested on: Saccharomyces cerevisiae BY4741 SeMeCo community; experiment: z-score of subpopulation abundance vs DMSO median, subpopulation auxotrophic for HL; higher = larger share of this subpopulation than in DMSO controls; details: 10 µM; 24 h; SM minimal medium; subpopulation (auxotrophy): HL
In short: as §1

| Compound | mean cell size [1] | z-score of prototroph abundance [2] | z-score of subpopulation abundance [3] | z-score of subpopulation abundance [4] | z-score of subpopulation abundance [5] | z-score of subpopulation abundance [6] | z-score of subpopulation abundance [7] | z-score of subpopulation abundance [8] | z-score of subpopulation abundance [9] | z-score of subpopulation abundance [10] | z-score of subpopulation abundance [11] | z-score of subpopulation abundance [12] | z-score of subpopulation abundance [13] | z-score of subpopulation abundance [14] | z-score of subpopulation abundance [15] | z-score of subpopulation abundance [16] | z-score of subpopulation abundance [17] |
| --- | --- | --- | --- | --- | --- | --- | --- | --- | --- | --- | --- | --- | --- | --- | --- | --- | --- |
| O=C(Cn1cnnn1)N[C@@H]1C(=O)N2C(C(=O)O)=C(CSc3nncs3)CS[C@H]12 [Ceftezole sodium] | 12.31 ± 0.087 | -0.69 | 0.01 | -0.77 | 1.07 | -0.94 | 0.2 | 0.18 | -0.19 | 0.45 | 0.35 | 0.11 | 0.32 | -0.02 | 0.36 | 0.82 | – |
| CCCCc1oc2ccc(NS(C)(=O)=O)cc2c1C(=O)c1ccc(OCCCN(CCCC)CCCC)cc1 [Dronedarone HCl] | 12.24 ± 0.057 | -0.15 | -0.05 | 0.34 | -0.45 | 1.17 | 0.61 | 0.28 | 1.04 | 0.78 | -0.63 | 2.17 | 1.9 | -0.2 | 0.59 | 0 | 1.2 |
| CCCN[C@H]1CCc2nc(N)sc2C1 [Pramipexole dihydrochloride] | 12.3 ± 0.17 | 0.25 | -0.32 | -0.42 | -0.06 | -0.35 | -0.61 | -0.39 | -0.31 | 0 | 0.32 | -0.24 | -0.79 | 0.52 | -0.25 | 0 | – |
| O=C(CCCN1CC=C(n2c(=O)[nH]c3ccccc32)CC1)c1ccc(F)cc1 [Droperidol] | 12.61 ± 0.072 | -0.55 | 0.67 | 0.41 | 0.1 | -0.5 | 1.58 | 0.69 | 0.2 | -0.11 | 0.62 | -0.09 | 0.63 | -0.23 | 0.57 | 0.59 | 0.21 |
| CCCc1cc(C(N)=S)ccn1 [Protionamide] | 12.4 ± 0.19 | 0.19 | 0.32 | 0.04 | -0.66 | -0.56 | -0.68 | 0.16 | 0.36 | -0.73 | 0.32 | -0.42 | -0.03 | 0.47 | -0.28 | -0.96 | -0.83 |
| CO/N=C(\C(=O)N[C@@H]1C(=O)N2C(C(=O)O)=C(COC(C)=O)CS[C@H]12)c1csc(N)n1 [Cefotaxime sodium] | 12.36 ± 0.028 | -0.43 | 0.24 | -0.14 | 1.03 | -0.66 | 0.37 | 1.08 | -0.37 | -0.11 | 0.17 | 0.33 | 0 | -0.16 | 0.05 | 0.47 | – |
| CCOC(=O)c1c(CSc2ccccc2)n(C)c2cc(Br)c(O)c(CN(C)C)c12 [Arbidol HCl] | 12.6 ± 0.16 | -0.66 | 0.41 | -0.99 | 1.69 | 0.13 | -0.24 | -0.98 | 0.29 | 0.91 | 0.68 | 0.12 | 0.87 | 0.09 | -0.37 | 0.15 | – |
